Test [1] can be described thus: Nuclear factor erythroid 2-related factor 2/antioxidant responsive element (Nrf2/ARE) small molecule agonists: luciferase reporter gene qHTS assay in human keratinocytes (AID 1919969; also: nearly all actives have a fitted effect of over 35% in size; also: potency is read from the fitted curve at half-maximal effect). (Reporter assays use an easily measured gene product as a stand-in for the process of interest.)
Test [2] addresses Gonadotropin-releasing hormone receptor (Homo sapiens) (UniProt P30968). Kind of test: Human gonadotropin-releasing hormone receptor (GnRHR) small molecule agonists, calcium flux assay in GnRHR-HEK293 cells (AID 1920063). Also: nearly all actives have a fitted effect of over 35% in size. Also: potency is read from the fitted curve at half-maximal effect. The method, boiled down: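 Agonist activity was measured as intracellular calcium flux in HEK293 cells engineered to stably express human GnRHR. After dye loading for 1 hour at 37 C, compounds in DMSO were added and fluorescence was followed for 3 minutes.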
A general note: A change in cytosolic calcium serves as a functional read-out for many receptors and channels.

Test [3] addresses KiSS-1 receptor (Homo sapiens) (UniProt Q969F8). Nature of the test: Human kisspeptin (KISS1R) small molecule agonists, calcium flux assay in KISS1R-HEK293 cells (AID 1920064; active = well fitted curve in the direction sought with a large enough effect in the repeat runs; an effect the other way counts as inactive or inconclusive; also: potency is read from the fitted curve at half-maximal effect). Put shortly:
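Agonist activity is monitored as intracellular calcium rise in engineered HEK293 cells carrying human KISS1R. Cells are dye-loaded for 1 h at 37 C before compound addition, and fluorescence is recorded for 3 min.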

Test [4] can be described thus: G protein-coupled receptor (GPCR) small molecule agonists, calcium flux assay: HEK293 wild type cell line counter screen (AID 1920065). Also: potency is read from the fitted curve at half-maximal effect. The method, boiled down: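 Seed cells, incubate 18 h (37 C, 5% CO2); add calcium dye, 1 h at 37 C; pin-transfer compounds, ATP control or DMSO; read fluorescence 480/540 nm each second for 3 min.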
Test [5] is described as follows: p53 small molecule agonists, cell-based qHTS assay with human liver microsomes (AID 1963577).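 Also: p53 response element beta-lactamase reporter cells with liver microsomes plus NADPH; % is scaled to controls: 0 for no effect and ±100 for the full control effect.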 Put shortly:
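Metabolically competent format: test substances, human liver microsomes and NADPH (both 0.5 mg/mL final) incubated with p53RE-bla cells 16 h at 37 C. Beta-lactamase reporter signal then quantified by fluorescence.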
Background: qHTS replaces the single test concentration by a dilution series.

The nature of test [6]: p53 small molecule agonists, cell-based qHTS assay with rat liver microsomes (AID 1963578). Also: % is scaled to controls: 0 for no effect and ±100 for the full control effect. Put shortly: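 Each plate received p53RE-bla cells, then compound, then rat liver microsomes and NADPH (both 0.5 mg/mL final). Plates were held 16 h at 37 C, and beta-lactamase activity was detected with LiveBLAzer over 2 h.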
Test [7] is described as follows: p53 small molecule agonists, cell-based qHTS assay with human liver microsomes: qHTS cell viability counter screen (AID 1963579). Also: nearly all actives have a fitted effect of over 45% in size. Also: potency is read from the fitted curve at half-maximal effect. The method, boiled down:
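Tox21 library compounds, delivered from DMSO stocks, were tested on p53RE-bla cells together with 0.5 mg/mL human liver microsomes and 0.5 mg/mL NADPH (final) over 16 h at 37 C; CellTiter-Glo luminescence served as the cytotoxicity measure.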

A short description of test [8]: p53 small molecule agonists, cell-based qHTS assay with rat liver microsomes: qHTS cell viability counter screen (AID 1963580). Also: % is scaled to controls: 0 for no effect and ±100 for the full control effect; nearly all actives have a fitted effect of over 45% in size. Put shortly:
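Counter screen for cytotoxicity under metabolic activation: rat liver microsomes and NADPH, 0.5 mg/mL final each, added with compounds to p53RE-bla HCT-116 cells; 16 h at 37 C, then ATP luminescence read.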

Test [9] can be described thus: p53 small molecule agonists, cell-based qHTS assay: qHTS cell viability counter screen (AID 1963581). Also: nearly all actives have a fitted effect of over 45% in size. Also: potency is read from the fitted curve at half-maximal effect. Put shortly: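 Viability was counter-screened in parallel with the p53 agonist reporter by measuring intracellular ATP luminescence in the same HCT-116 p53RE-bla wells after 16 h compound treatment at 37 C.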
A short description of test [10]: p53 small molecule agonists, cell-based qHTS assay (AID 1963582; active = well fitted activation curve with a large enough effect in the signal ratio in the repeat runs, not every such curve was filed as active; the % refers to the signal ratio; also: % is scaled to controls: 0 for no effect and ±100 for the full control effect). Put shortly: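 Cells carrying a p53-responsive bla reporter are treated with test compounds for 16 h at 37 C; beta-lactamase activity is then detected with LiveBLAzer B/G FRET substrate after 2 h at room temperature.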
For test [11], the target named is 5-hydroxytryptamine receptor 2A (Homo sapiens) (UniProt P28223). Kind of test: 5-hydroxytryptamine receptor 2A (HTR2A) small molecule antagonists, cell-based qHTS assay (AID 1963586). Also: nearly all actives have a fitted effect of over 45% in size. Also: potency is read from the fitted curve at half-maximal effect. The method, boiled down: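 CHO cells stably expressing human HTR2A were plated for 18 h at 37 C, then loaded with calcium dye for 1 h. Compounds were preincubated 5 min at room temperature before DOI (4 nM solution) was added. Kinetic fluorescence was read for 3 min.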

The target is the same in test [12]. Kind of test: 5-hydroxytryptamine receptor 2A (HTR2A) small molecule agonists, cell-based qHTS assay (AID 1963587). Also: nearly all actives have a fitted effect of over 30% in size. Also: potency is read from the fitted curve at half-maximal effect. Put shortly:
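HTR2A-CHO cells, plated 18 h at 37 C/5% CO2, dye-loaded 1 h at 37 C; compounds in DMSO added by pin tool (agonist mode). Intracellular calcium flux read as kinetic fluorescence on FDSS over 2 min at 1 s intervals.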

The target in test [13] is Muscarinic acetylcholine receptor M1 (Homo sapiens) (UniProt P11229). Nature of the test: Cholinergic receptor muscarinic 1 (CHRM1) small molecule antagonists, cell-based qHTS assay (AID 1963588). Also: % is scaled to controls: 0 for no effect and ±100 for the full control effect; nearly all actives have a fitted effect of over 40% in size. The method, boiled down: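 Compounds were tested at 15 concentrations in three independent runs. Dye-loaded CHRM1-CHO cells were exposed 5 min at room temperature before stimulation by acetylcholine added at 50nM. Intracellular calcium was read kinetically on FDSS for 3 min.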

Test [14] shares this target. Nature of the test: Cholinergic receptor muscarinic 1 (CHRM1) small molecule agonists, cell-based qHTS assay (AID 1963589). Also: nearly all actives have a fitted effect of over 35% in size. Also: potency is read from the fitted curve at half-maximal effect. The method, boiled down:
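Cells were plated and incubated 18 h at 37 C/5% CO2, loaded with calcium dye for 1 h at 37 C, then treated with compounds in DMSO. Fluorescence was recorded kinetically at 1 sec intervals.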

A short description of test [15]: cAMP Responsive Elements (CRE) small molecule agonists, cell-based qHTS assay (AID 1963590). Also: % is scaled to controls: 0 for no effect and ±100 for the full control effect. Put shortly:
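Cells carrying a CRE-driven beta-lactamase reporter (HEK 293T) are seeded, incubated overnight (18 h), and treated with test compounds for 3 h at 37 C; reporter activity is then detected with a FRET substrate after 2 h at room temperature.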

A short description of test [16]: cAMP Responsive Elements (CRE) small molecule antagonists, cell-based qHTS assay (AID 1963591; active = well fitted inhibition curve with a large enough effect in the signal ratio in the repeat runs, not every such curve was filed as active; the % refers to the signal ratio; also: % is scaled to controls: 0 for no effect and ±100 for the full control effect). Put shortly:
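Cells (CRE-bla HEK 293T, DMEM with 10% dialyzed FBS and 25 mM HEPES) are seeded and incubated 18 h. Compounds are added with NKH477 agonist at 0.25 uM final for 3 h, then FRET substrate for 2 h.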

The target of test [17] is D(2) dopamine receptor (Homo sapiens) (UniProt P14416). Nature of the test: Dopamine D2 receptor (DRD2) small molecule agonists, cell-based qHTS assay (AID 1963594). Also: % is scaled to controls: 0 for no effect and ±100 for the full control effect; nearly all actives have a fitted effect of over 35% in size. Put shortly: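 HEK293 cells stably expressing DRD2 were cultured 24 h at 37 C, then given Ro20-1724 (0.1 mM final) and compounds for 10 min at room temperature. NKH477 (200nM) was then added for 30 min. cAMP was read by HTRF.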

The target is the same in test [18]. Kind of test: Dopamine D2 receptor (DRD2) small molecule antagonists, cell-based qHTS assay (AID 1963595; active = well fitted inhibition curve with a large enough effect in the signal ratio in the repeat runs, with a control signal flat; the % refers to the signal ratio; also: % is scaled to controls: 0 for no effect and ±100 for the full control effect). Put shortly: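 HTRF cAMP read-out at 665 and 620 nm emission (340 nm excitation). Antagonist mode: compounds were tested against 12 nM quinpirole in DRD2-HEK293 cells, with 200 nM NKH477 raising cAMP and 0.1 mM Ro20-1724 blocking its breakdown.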
Test [19] is described as follows: Nuclear factor erythroid 2-related factor 2/antioxidant responsive element (Nrf2/ARE) small molecule agonists: qHTS cell viability counter screen in human keratinocytes (AID 1919968; active = well fitted curve in the direction sought with a large enough effect in the repeat runs; an effect the other way counts as inactive or inconclusive; also: potency is read from the fitted curve at half-maximal effect; nearly all actives have a fitted effect of over 55% in size). The method, boiled down: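 Cytotoxicity was multiplexed with the Nrf2/ARE luciferase assay in the same wells. Stably transfected HaCaT keratinocytes were treated with test compounds for 23 h at 37 C. Cell viability was then measured by CellTiter-Fluor fluorescence.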

Test [20] addresses Beta-2 adrenergic receptor (Homo sapiens) (UniProt P07550). Nature of the test: Adrenergic beta2 receptor (ADRB2) small molecule antagonists, cell-based qHTS assay (AID 1963592). Also: series mostly up to about 92 µM; % is scaled to controls: 0 for no effect and ±100 for the full control effect; nearly all actives have a fitted effect of over 50% in size. The method, boiled down:
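Assay format: CHO-ADRB2 cells, 18-20hr seeding at 37C/5% CO2, then compound plus 1nM isoproterenol agonist mix for 0.5hr RT. Homogeneous time-resolved fluorescence cAMP detection after 1hr, expressed as 665/615 nm ratio.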

Potency, activation and activity change, negative = inhibition data for 8 compounds are collected here from PubChem BioAssay (Tox21).

“And” between values parts separate entries of the source, which are not always exact repeats. Equal entries are not always repeated. Unmarked numbers belong to inactive results. Inconclusive results are not listed. The source made the active and inactive calls. Unless noted, calls follow the shape of the full dose curve.

Sequence of Muscarinic acetylcholine receptor M1 (Homo sapiens) (P11229 whole entry, looked up): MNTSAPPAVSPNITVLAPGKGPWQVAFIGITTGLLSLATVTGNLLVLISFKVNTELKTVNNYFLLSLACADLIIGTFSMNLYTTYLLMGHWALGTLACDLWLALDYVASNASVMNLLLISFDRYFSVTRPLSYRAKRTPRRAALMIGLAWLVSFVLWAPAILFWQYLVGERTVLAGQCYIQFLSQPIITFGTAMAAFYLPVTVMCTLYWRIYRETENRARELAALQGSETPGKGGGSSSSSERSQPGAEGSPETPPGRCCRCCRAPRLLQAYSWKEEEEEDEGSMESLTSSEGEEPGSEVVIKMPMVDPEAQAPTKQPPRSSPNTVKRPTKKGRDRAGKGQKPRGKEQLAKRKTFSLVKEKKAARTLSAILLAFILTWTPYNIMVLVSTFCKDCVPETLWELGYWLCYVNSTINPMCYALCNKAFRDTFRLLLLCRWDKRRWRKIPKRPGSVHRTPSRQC
Sequence of Beta-2 adrenergic receptor (Homo sapiens) (P07550 whole entry, looked up): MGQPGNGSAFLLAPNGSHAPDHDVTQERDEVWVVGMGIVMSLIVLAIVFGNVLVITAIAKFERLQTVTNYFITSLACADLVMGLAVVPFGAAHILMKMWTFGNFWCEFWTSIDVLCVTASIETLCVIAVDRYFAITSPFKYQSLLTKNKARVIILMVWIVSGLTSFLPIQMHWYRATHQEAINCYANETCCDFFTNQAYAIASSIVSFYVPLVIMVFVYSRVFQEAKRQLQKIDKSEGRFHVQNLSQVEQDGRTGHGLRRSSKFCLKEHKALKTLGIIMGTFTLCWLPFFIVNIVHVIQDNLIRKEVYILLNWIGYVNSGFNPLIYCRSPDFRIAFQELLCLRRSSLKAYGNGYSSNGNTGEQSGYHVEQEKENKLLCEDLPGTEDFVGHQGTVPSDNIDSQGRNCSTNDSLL
Sequence of Gonadotropin-releasing hormone receptor (Homo sapiens) (P30968 whole entry, looked up): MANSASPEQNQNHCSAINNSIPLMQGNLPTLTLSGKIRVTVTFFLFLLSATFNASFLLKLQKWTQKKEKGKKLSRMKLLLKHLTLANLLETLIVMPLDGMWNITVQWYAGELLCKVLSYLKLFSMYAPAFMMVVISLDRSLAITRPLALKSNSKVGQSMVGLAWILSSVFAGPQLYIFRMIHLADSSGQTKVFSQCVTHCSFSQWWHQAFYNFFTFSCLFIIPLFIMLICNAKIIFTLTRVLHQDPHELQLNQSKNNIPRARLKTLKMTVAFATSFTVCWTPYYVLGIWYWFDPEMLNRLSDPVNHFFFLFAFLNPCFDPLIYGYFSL
Sequence of KiSS-1 receptor (Homo sapiens) (Q969F8 whole entry, looked up): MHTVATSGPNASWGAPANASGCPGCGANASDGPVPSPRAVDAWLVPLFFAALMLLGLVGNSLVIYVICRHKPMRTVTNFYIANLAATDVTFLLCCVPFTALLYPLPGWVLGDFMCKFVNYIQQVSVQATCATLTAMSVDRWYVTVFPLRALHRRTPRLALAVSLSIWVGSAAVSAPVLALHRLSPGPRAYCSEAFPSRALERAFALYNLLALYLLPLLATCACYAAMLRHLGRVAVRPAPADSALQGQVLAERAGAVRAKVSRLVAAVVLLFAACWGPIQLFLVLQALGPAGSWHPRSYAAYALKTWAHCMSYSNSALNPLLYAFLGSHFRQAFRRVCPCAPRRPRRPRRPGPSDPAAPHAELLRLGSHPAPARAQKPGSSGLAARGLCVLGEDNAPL
Sequence of 5-hydroxytryptamine receptor 2A (Homo sapiens) (P28223 whole entry, looked up): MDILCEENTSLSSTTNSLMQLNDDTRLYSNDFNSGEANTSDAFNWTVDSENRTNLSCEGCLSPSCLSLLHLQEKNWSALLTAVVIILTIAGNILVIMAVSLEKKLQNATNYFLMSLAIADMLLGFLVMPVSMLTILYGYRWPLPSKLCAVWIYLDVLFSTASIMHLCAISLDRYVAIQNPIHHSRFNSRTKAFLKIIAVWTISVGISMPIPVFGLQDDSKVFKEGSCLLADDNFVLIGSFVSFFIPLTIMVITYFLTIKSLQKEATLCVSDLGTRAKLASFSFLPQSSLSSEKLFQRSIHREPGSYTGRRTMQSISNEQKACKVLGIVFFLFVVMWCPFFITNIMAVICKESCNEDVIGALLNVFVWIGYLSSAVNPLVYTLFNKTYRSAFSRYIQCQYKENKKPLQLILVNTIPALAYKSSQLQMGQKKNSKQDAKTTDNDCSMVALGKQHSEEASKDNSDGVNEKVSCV
Sequence of D(2) dopamine receptor (Homo sapiens) (P14416 whole entry, looked up): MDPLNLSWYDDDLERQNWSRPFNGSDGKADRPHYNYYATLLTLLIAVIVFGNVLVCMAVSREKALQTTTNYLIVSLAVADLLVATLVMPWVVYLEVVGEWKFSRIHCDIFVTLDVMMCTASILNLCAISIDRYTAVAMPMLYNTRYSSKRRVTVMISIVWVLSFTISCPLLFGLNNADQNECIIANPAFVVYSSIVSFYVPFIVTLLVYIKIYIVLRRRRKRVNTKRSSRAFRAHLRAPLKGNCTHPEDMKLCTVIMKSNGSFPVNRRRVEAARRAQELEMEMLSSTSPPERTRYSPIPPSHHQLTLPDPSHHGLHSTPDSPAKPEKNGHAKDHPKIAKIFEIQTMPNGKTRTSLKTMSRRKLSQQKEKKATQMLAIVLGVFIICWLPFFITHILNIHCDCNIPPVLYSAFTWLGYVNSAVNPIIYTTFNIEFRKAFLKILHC

For `CCCCCCCCCCCCN1CCCC1=O`, the Potency entry in test [1], in test [2], in test [3], in [4], in test [5] and in test [6] was “inactive” throughout. Besides, the Potency entry in test [7], in [8], in [9], in test [10], in test [11] and in [12] was “inactive” each time. In addition, the Potency entry in test [13], in test [14], in test [15], in test [16], in test [17] and in test [18] was “inactive” throughout.

Turning to `O=[N+]([O-])c1ccc(O)cc1`, the Potency entry in test [1], in [2], in test [3], in test [4], in test [5] and in test [6] was “inactive” throughout. The Potency entry in test [7], in test [8], in test [9], in test [10], in test [11] and in test [12] was “inactive” throughout. For the same compound, the Potency entry in test [14], in test [15], in test [16] and in test [17] was “inactive” in each case.

As to `Cc1c(C(=O)O)c(O)cc2c1C(=O)c1c(O)c([C@@H]3O[C@H](CO)[C@@H](O)[C@H](O)[C@H]3O)c(O)c(O)c1C2=O`, the Potency entry in test [1], in test [2], in test [3], in test [4], in [5] and in [6] was “inactive” in each case. Besides, the Potency result in test [7], in [8], in test [9], in [10], in [11] and in test [12] was “inactive” throughout. In addition, the Potency entry in test [14], in [15] and in test [16] was “inactive” each time.

As for `CCOc1nc2cccc(C(=O)OC(C)OC(=O)OC3CCCCC3)c2n1Cc1ccc(-c2ccccc2-c2nn[nH]n2)cc1` (stereo not drawn), the Potency was 48.5 µM (active) in [19], 12.9 µM (active) in [7] and 14.5 µM (active) in test [9]. The Potency result in test [4], in test [5], in test [11], in test [13], in test [14] and in [20] was “inactive” throughout. For the same compound, the Potency result in test [17] and in test [18] was “inactive” each time.

With `Cc1ccc(O)c(C(C)(C)C)c1`, the Potency entry in [1], in test [2], in [3], in [4], in test [5] and in [6] was “inactive” throughout. The Potency entry in [7], in test [8], in test [9], in test [10], in test [13] and in [14] was “inactive” each time. The Potency result in test [20], in [17] and in test [18] was “inactive” throughout. Moreover, the Potency in test [11] was 33.4 µM (active).

As to `Cc1cc2nc3c(=O)[nH]c(=O)nc-3n(C[C@H](O)[C@H](O)[C@H](O)CO)c2cc1C`, the Potency result in test [1], in test [7], in [8], in test [9], in test [10] and in test [11] was “inactive” in each case. In addition, the Potency result in test [13] is “inactive”. Further, the Potency in [2] is 17.2 µM (active) and 11.4 µM (active) and 8.27 µM (active); in test [3], 24.3 µM (active) and 22.8 µM (active); in test [4] it was 38.5 µM (active) and 32.2 µM (active) and 9.28 µM (active); in test [12], 6.1 µM (active) and 16.1 µM (active) and 11.7 µM (active); in [14] it was 24.3 µM (active) and 20.3 µM (active) and 11.7 µM (active). Besides, the activation in [5] was -6.49% [at 13.5 µM]; in [6], -5.55% [at 13.6 µM]. In addition, in test [20], the activity change, negative = inhibition is -10.6% [at 19 µM].

Regarding `CCC(Cl)C(Cl)C(Cl)CC(Cl)C(Cl)C(C)Cl` (stereo not drawn), the Potency in test [1] is 48.6 µM (active). Moreover, the Potency entry in [2], in [3], in test [4], in [5], in test [6] and in [7] was “inactive” throughout. Further, the Potency entry in test [8], in test [9], in [10], in test [11], in [12] and in test [13] was “inactive” throughout. The Potency entry in test [14], in test [16], in test [20] and in [17] was “inactive” throughout.

Regarding `CCCCCCCC/C=C/CCCCCCCC1=NCCN1CCO`, the Potency result in test [1], in [2], in [3], in test [4], in test [5] and in test [6] was “inactive” each time. The Potency result in test [7], in [8], in [9], in [10], in [12] and in test [14] was “inactive” throughout. In addition, the Potency entry in [15], in test [17] and in test [18] was “inactive” throughout.
